Test results as given in a collection of fitness landscapes (doi:10.1126/science.1257360).
In all, about 140,000 sequences were measured (“enrichment ratio after two sorts for PhoP signalling”: median about 0, highest 2% from about 11 on). Shown is part of a subset that was picked to be rich in the highest values.

B1: PhoQ; a variant is named by its letters at X, in order, P23837 (parent)
chain: MKKLLRLFFPLSLRVRFLLATAAVVLVLSLAYGMVALIGYSVSFDKTTFRLLRGESNLFYTLAKWENNKLHVELPENIDKQSPTMTLIYDENGQLLWAQRDVPWLMKMIQPDWLKSNGFHEIEADVNDTSLLLSGDHSIQQQLQEVREDDDDAEMTHSVAVNVYPATSRMPKLTIVVVDTIPVELKSSYMVWSWFIYVLSANLLLVIPLLWVAAWWSLRPIEALAKEVRELEEHNRELLNPATTRELTSLVRNLNRLLKSERERYDKYRTTLTDLTHSLKTPLXXLQXXLRSLRSEKMSVSDAEPVMLEQISRISQQIGYYLHRASMRGGTLLSRELHPVAPLLDNLTSALNKVYQRKGVNISLDISPEISFVGEQNDFVEVMGNVLDNACKYCLEFVEISARQTDEHLYIVVEDDGPGIPLSKREVIFDRGQRVDTLRPGQGVGLAVAREITEQYEGKIVAGESMLGGARMEVIFGRQHSAPKDE

Variants of: B1
Assay: enrichment ratio after two sorts for PhoP signalling (ratio (wild type AVST 3.29)); higher = more functional
Conditions: with PhoP (E. coli)

First: ITQQ
Second: YTMQ
The enrichment ratio of the first is lower: no more than 0.25 for the first, 0.469 for the second.

Going from LTQQ to TTMQ, the enrichment ratio rises from no more than 0.25 to 30.4.

YTHQ and TTHP cannot be ordered by enrichment ratio: no more than 0.25 for the first, no more than 0.25 for the second.

Compared with GYMQ, TTHQ is higher in enrichment ratio: no more than 0.25 for the first, 26.2 for the second.

YIIQ and QERY cannot be ordered by enrichment ratio: no more than 0.25 for the first, no more than 0.25 for the second.

QQLY and CLCR cannot be ordered by enrichment ratio: no more than 0.25 for the first, no more than 0.25 for the second.

VMKE and VTRG cannot be ordered by enrichment ratio: no more than 0.25 for the first, no more than 0.25 for the second.

QNQF and CTLS cannot be ordered by enrichment ratio: no more than 0.25 for the first, no more than 0.25 for the second.

Going from TTLA to TTLS, the enrichment ratio falls from 16.9 to 15.1.

First: YTLT
Second: YTLA
The enrichment ratio of the first is lower: no more than 0.25 for the first, 4.01 for the second.

Going from YTLS to TTPI, the enrichment ratio falls from 4.88 to 4.3.

First: TTLT
Second: ITLT
The enrichment ratio of the first is higher: 15.8 for the first, no more than 0.25 for the second.

IYDI and EDSR cannot be ordered by enrichment ratio: no more than 0.25 for the first, no more than 0.25 for the second.

KMPM and YVSD cannot be ordered by enrichment ratio: no more than 0.25 for the first, no more than 0.25 for the second.

RQYR and HAKY cannot be ordered by enrichment ratio: no more than 0.25 for the first, no more than 0.25 for the second.

DMQN and MLWE cannot be ordered by enrichment ratio: no more than 0.25 for the first, no more than 0.25 for the second.

First: MNNY
Second: TNAY
The enrichment ratio of the first is higher: 15.3 for the first, 2.94 for the second.

First: TNAQ
Second: MNAQ
The enrichment ratio of the first is lower: 4.37 for the first, 11.8 for the second.

Compared with MNHP, MNYI is higher in enrichment ratio: no more than 0.25 for the first, 9.81 for the second.

First: MNAY
Second: MNHF
The enrichment ratio of the first is higher: 17 for the first, 4.26 for the second.

MNYY and FVVQ cannot be ordered by enrichment ratio: no more than 0.25 for the first, no more than 0.25 for the second.

PGYA and ELDY cannot be ordered by enrichment ratio: no more than 0.25 for the first, no more than 0.25 for the second.

Compared with SGCL, RGCL is lower in enrichment ratio: 15.6 for the first, no more than 0.25 for the second.

Going from GGCL to TSCL, the enrichment ratio rises from 8.88 to 19.6.

SGDL and KSCL cannot be ordered by enrichment ratio: no more than 0.25 for the first, no more than 0.25 for the second.

First: TGCL
Second: CSCS
The enrichment ratio of the first is higher: 22.4 for the first, no more than 0.25 for the second.

Compared with SGGL, CSCL is higher in enrichment ratio: 6.41 for the first, 16.1 for the second.

Going from NSCL to FSCL, the enrichment ratio rises from no more than 0.25 to 8.2.

PKNL and TSYE cannot be ordered by enrichment ratio: no more than 0.25 for the first, no more than 0.25 for the second.

RGSH and NMFD cannot be ordered by enrichment ratio: no more than 0.25 for the first, no more than 0.25 for the second.

IIHI and LILE cannot be ordered by enrichment ratio: no more than 0.25 for the first, no more than 0.25 for the second.

NHCE and NSGM cannot be ordered by enrichment ratio: no more than 0.25 for the first, no more than 0.25 for the second.

Compared with HPWS, GNNL is higher in enrichment ratio: no more than 0.25 for the first, 2.95 for the second.

Compared with YHCL, GNCL is higher in enrichment ratio: no more than 0.25 for the first, 18.1 for the second.

YSKR and RNAK cannot be ordered by enrichment ratio: no more than 0.25 for the first, no more than 0.25 for the second.

First: ATTK
Second: ADTM
The enrichment ratio of the first is higher: 10.4 for the first, no more than 0.25 for the second.

Going from GNTM to ATTM, the enrichment ratio rises from 1.94 to 16.6.

Going from ATTI to AITM, the enrichment ratio rises from 13.7 to 23.3.

Going from ATWM to ANTM, the enrichment ratio rises from no more than 0.25 to 44.

Going from KKTM to ATPM, the enrichment ratio rises from no more than 0.25 to 0.758.

GHTM and ATTA cannot be ordered by enrichment ratio: no more than 0.25 for the first, no more than 0.25 for the second.

GVVP and QMYN cannot be ordered by enrichment ratio: no more than 0.25 for the first, no more than 0.25 for the second.

EFPL and KIKD cannot be ordered by enrichment ratio: no more than 0.25 for the first, no more than 0.25 for the second.

EALR and FKYT cannot be ordered by enrichment ratio: no more than 0.25 for the first, no more than 0.25 for the second.

VDAS and EAHV cannot be ordered by enrichment ratio: no more than 0.25 for the first, no more than 0.25 for the second.

NFSK and DNFH cannot be ordered by enrichment ratio: no more than 0.25 for the first, no more than 0.25 for the second.

First: QKWF
Second: QPWF
The enrichment ratio of the first is higher: 12.7 for the first, no more than 0.25 for the second.

Compared with QRWF, QGWF is higher in enrichment ratio: no more than 0.25 for the first, 18.8 for the second.

FFWF and HKWF cannot be ordered by enrichment ratio: no more than 0.25 for the first, no more than 0.25 for the second.

FQWF and KSWF cannot be ordered by enrichment ratio: no more than 0.25 for the first, no more than 0.25 for the second.

Going from TKWF to VAKP, the enrichment ratio falls from 13.4 to no more than 0.25.

YQPA and LESI cannot be ordered by enrichment ratio: no more than 0.25 for the first, no more than 0.25 for the second.

Going from MTAV to AMKH, the enrichment ratio falls from 7.37 to no more than 0.25.

VGAQ and RNKK cannot be ordered by enrichment ratio: no more than 0.25 for the first, no more than 0.25 for the second.

WHKS and HTKL cannot be ordered by enrichment ratio: no more than 0.25 for the first, no more than 0.25 for the second.

Compared with TMND, TMKT is lower in enrichment ratio: 21.9 for the first, no more than 0.25 for the second.

Going from TMNT to TMNA, the enrichment ratio rises from 11.9 to 24.8.

Going from TMPT to TMAT, the enrichment ratio rises from no more than 0.25 to 11.2.

First: NMNA
Second: TMNI
The enrichment ratio of the first is lower: no more than 0.25 for the first, 3.75 for the second.

First: DMNA
Second: TMNS
The enrichment ratio of the first is lower: no more than 0.25 for the first, 7.25 for the second.

First: TMGD
Second: TMTD
The enrichment ratio of the first is higher: 3.55 for the first, no more than 0.25 for the second.

AFCP and QIMN cannot be ordered by enrichment ratio: no more than 0.25 for the first, no more than 0.25 for the second.

YLAK and NTVM cannot be ordered by enrichment ratio: no more than 0.25 for the first, no more than 0.25 for the second.

PIIP and IRSI cannot be ordered by enrichment ratio: no more than 0.25 for the first, no more than 0.25 for the second.

NCPV and LVVW cannot be ordered by enrichment ratio: no more than 0.25 for the first, no more than 0.25 for the second.

WDPT and YRQK cannot be ordered by enrichment ratio: no more than 0.25 for the first, no more than 0.25 for the second.

Compared with TMHK, TMHG is higher in enrichment ratio: no more than 0.25 for the first, 13.3 for the second.

Going from TMNN to KMNF, the enrichment ratio falls from 34 to no more than 0.25.

Compared with TMNL, TMNG is higher in enrichment ratio: 5.04 for the first, 10.4 for the second.

First: TMNF
Second: NNNF
The enrichment ratio of the first is higher: 14.7 for the first, no more than 0.25 for the second.

NMNN and DTAT cannot be ordered by enrichment ratio: no more than 0.25 for the first, no more than 0.25 for the second.

HKAG and YDNA cannot be ordered by enrichment ratio: no more than 0.25 for the first, no more than 0.25 for the second.

YEKP and MQGD cannot be ordered by enrichment ratio: no more than 0.25 for the first, no more than 0.25 for the second.

Compared with QQHY, MQFM is lower in enrichment ratio: 21.2 for the first, 12.3 for the second.

MQHF and SQHY cannot be ordered by enrichment ratio: no more than 0.25 for the first, no more than 0.25 for the second.

First: QHHY
Second: MQHY
The enrichment ratio of the first is lower: no more than 0.25 for the first, 12.6 for the second.

First: MQFD
Second: MQFY
The enrichment ratio of the first is higher: 14.7 for the first, no more than 0.25 for the second.

KQFM and MQFA cannot be ordered by enrichment ratio: no more than 0.25 for the first, no more than 0.25 for the second.

Work on MQPI yielded an enrichment ratio of no more than 0.25.
